Data on 64 compounds can be found in PubChem BioAssay AID1465 (SRMLSC, 2008).

SMILES strings stand for the structures. Screen size: about 220,000 compounds; about 160 (0.073%) were called active.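 How the source made its calls: active means fold induction of absorbance versus untreated yeast above a set limit, then at least 30% activation at any dose in follow-up; inconclusive means repeats straddling the limit, or above it without dose testing; inactive means fold induction below the set limit.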 The list is a sample of the results. Potency and affinity values are given separately.

This experiment can be described thus: mitochondrial function rescue without frataxin homolog – Friedreich's ataxia, plus single-dose screen, dose response (AID 1465). The settings on record: S. cerevisiae Yfh1-off respiration, WST-1 reduction, 72 h; at 50 µM; hits give high values. (In general: Tetrazolium assays rely on reduction of a dye to a coloured formazan, in cell work by metabolically active cells.)
`CC[n+]1c(/C=C(\C)SC)sc2ccccc21`: the fold induction was 0.92 (inactive).

Take `CC[n+]1c(/C=C2\C=C(C)CC(C)C2)sc2ccccc21` (centres undefined): the fold induction was 0.873 (inactive).

As for `CC[n+]1c(/C=C2/C=C(C)CC(C)C2)sc2ccccc21` (centres undefined), the fold induction is 0.96 (inactive).

Regarding `CC[n+]1c(/C=C2\C=C(C)CC(C)(C)C2)sc2ccccc21`, the fold induction is 0.86 (inactive).

Take `COc1ccc(C(=O)COC(=O)c2ccc(N(C)C)cc2)cc1`: the fold induction was 1.01 (inactive).

Consider `Cc1[nH]nc(SCC(=O)NC2CCCC2)c1[N+](=O)[O-]`, for which the fold induction was 1.05 (inactive).

With `COCC(=O)N1CCCN(c2nc3c(C)cccc3cc2C#N)CC1`, the fold induction is 0.96 (inactive).

As for `CCC(=O)N1COC[C@@H]1Cc1ccccc1`, the fold induction is 1.04 (inactive).

As for `COC(=O)c1cc2c(ccn2-c2ccc(F)cc2)n1Cc1ccc(C#N)cc1`, the fold induction is 1.03 (inactive).

On to `O=C(O)C(Cc1ccccc1)N1C(=O)/C(=C/c2ccccc2)SC1=S` (centres undefined), for which the fold induction is 0.93 (inactive).

Regarding `CCC(C(=O)O)N1C(=O)/C(=C/C(C)=C/c2ccccc2)SC1=S` (centres undefined), the fold induction was 1.22 (inactive).

For the compound `Cn1cccc1/C=C1\SC(=S)N(Nc2ccccc2)C1=O`, the fold induction is 1.02 (inactive).

In the case of `Cn1cccc1/C=C1\SC(=S)N(NC(=O)c2ccccc2)C1=O`, the fold induction was 1.81 (inactive).

Turning to `NC(=O)c1cccc2c(=O)oc3ccccc3c12`, the fold induction was 0.99 (inactive).

For `CN1CCN(C(=O)c2cc(C(C)(C)C)cc(C(C)(C)C)c2)CC1`, the fold induction is 1.02 (inactive).

With `Cn1nnnc1P(=O)(c1ccccc1)c1ccccc1`, the fold induction was 1.15 (inactive).

In the case of `O=C(Nc1ccccc1-c1nc2ccccc2[nH]1)c1ccc(N2C(=O)CCC2=O)cc1`, the fold induction was 1.11 (inactive).

Take `CC1=C(N2CCOCC2)CCC1=O`: the fold induction was 0.92 (inactive).

In the case of `O=c1c(N2CCOCC2)c(N2CCOCC2)c1=O`, the fold induction is 1.08 (inactive).

Turning to `Cc1nc2ccc(NC(=O)COc3ccccc3[N+](=O)[O-])cc2s1`, the fold induction was 0.97 (inactive).

Regarding `CN(C(=O)COC(=O)c1ccc(Cl)cc1N)C1CCCCC1`, the fold induction is 1.06 (inactive).

For `CC(=O)c1cccc(NC(=O)N2CCCC2C(=O)Nc2c(C)cccc2C)c1` (centres undefined), the fold induction is 1.07 (inactive).

For `COc1ccc(C2=NN(c3nc(C)cc(C)n3)C(=O)C2)cc1`, the fold induction was 1.09 (inactive).

Regarding `COc1ccc(C2=NN(c3nc4ccccc4s3)C(=O)/C2=C\N(C)C)cc1`, the fold induction was 1.14 (inactive).

Take `CC(=O)Oc1cccc(-c2nc3ccccc3c(=O)o2)c1`: the fold induction is 0.89 (inactive).

With `CCOC(=O)c1[nH]c2ccccc2c1NC(=O)C1CCCCC1`, the fold induction is 1.05 (inactive).

Take `Cc1ccc2c3c(cccc13)-c1ccccc1C2=O`: the fold induction is 0.91 (inactive).

Regarding `Cc1coc2c1C(=O)C(=O)c1c-2ccc2c1CCCC2(C)C`, the fold induction is 1.54 (inactive).

As for `Cc1ccc(CN2C(=O)CCC2C(=O)NC(C)C)cc1` (centres undefined), the fold induction was 1.04 (inactive).

As for `COc1ccc2c(c1)c(CCN1C(=O)c3ccccc3C1=O)cn2C(=O)c1ccco1`, the fold induction was 1.01 (inactive).

`CCOc1cc(/C=N\O)cc(Cl)c1OCC`: the fold induction is 0.87 (inactive).

`CCOc1ccc2nc3ccc4[nH]onc4c3c2c1`: the fold induction was 0.93 (inactive).

In the case of `CCCCNC1=CC(=O)C(=O)c2ccccc21`, the fold induction is 2.68 (inactive).

Consider `O=C1C=C(Nc2ccccc2)c2ccccc2C1=O`, for which the fold induction was 1 (inactive).

`O=C(C1CCCO1)N1CCN(C(=S)Nc2ccccc2Cl)CC1` (centres undefined): the fold induction was 0.94 (inactive).

Regarding `COCCCn1c(SCc2nnc(-c3ccc(OC)c(OC)c3)o2)nnc1-c1ccncc1`, the fold induction is 1.13 (inactive).

As for `COC(=O)N/N=C/c1cc(OC)c(O)c([N+](=O)[O-])c1`, the fold induction is 1.19 (inactive).

For the compound `COc1cc(/C=N/NC(=O)c2ccc(C)nc2)cc([N+](=O)[O-])c1O`, the fold induction is 1.21 (inactive).

`COC(=O)C1CCN(C(=O)Cc2c(OC)ccc3cc(Br)ccc23)CC1`: the fold induction was 0.95 (inactive).

Regarding `CCOC(=O)C1(Cc2cccc(OC)c2)CCN(CC=C(C)C)CC1`, the fold induction was 1.02 (inactive).

As for `O=[N+]([O-])c1ccc(Sc2cccc3cccnc23)c2cccnc12`, the fold induction is 1.02 (inactive).

Turning to `O=[N+]([O-])c1cccc(CSc2cccc[n+]2[O-])c1`, the fold induction is 1.1 (inactive).

In the case of `CCN(C(=O)CSc1ncccc1C(=O)Oc1cccc([N+](=O)[O-])c1)c1cccc(C)c1`, the fold induction is 0.93 (inactive).

Take `O=C(NCCNc1ccc([N+](=O)[O-])cc1)c1ccco1`: the fold induction was 1.23 (inactive).

Consider `CCN(CC)S(=O)(=O)c1ccc(N/N=C/c2cccnc2)nc1`, for which the fold induction is 1.09 (inactive).

Turning to `Clc1ccc(CSc2ccc(-c3ccccn3)nn2)cc1`, the fold induction is 0.99 (inactive).

Take `c1cncc(CSc2ccc(-c3cccnc3)nn2)c1`: the fold induction is 1.13 (inactive).

Take `Cc1cc(C(=O)N/N=C/c2ccccc2Br)no1`: the fold induction is 0.94 (inactive).

Take `COC(=O)c1nc(NC2=NCCCCC2)n[nH]1`: the fold induction was 1.02 (inactive).

With `COC(=O)c1cc(OC)c(OC)cc1NC(=O)c1cccc(OC)c1OC`, the fold induction is 1.09 (inactive).

As for `O=C(C=C1CCN(c2ncc(C(F)(F)F)cc2Cl)CC1)NNC(=O)Nc1ccccc1`, the fold induction is 0.89 (inactive).

Take `O=C1NN(c2ccc(F)cc2)C(=O)/C1=C\c1cnn(-c2ccccc2)c1`: the fold induction is 1.14 (inactive).

`COc1ccc(NC(=O)c2csc3c2CCCCC3)c(OC)c1`: the fold induction was 1 (inactive).

As for `COc1ccc(CNC(=O)CCS(=O)(=O)Cc2ccc(C)cc2)c(OC)c1`, the fold induction was 0.98 (inactive).

As to `CCOC(=O)c1cnn(-c2ccccc2)c1NC(=O)c1ccccc1C`, the fold induction is 0.92 (inactive).

On to `CCN(CC)c1ccc(/C=N/NC(=O)c2cccc(S(=O)(=O)Nc3ccccc3OC)c2)cc1`, for which the fold induction is 1.14 (inactive).

With `COc1ccccc1NS(=O)(=O)c1cccc(C(=O)N/N=C/c2ccccc2OCC(=O)O)c1`, the fold induction is 0.99 (inactive).

Regarding `O=C(NCc1n[nH]c(=S)n1-c1ccc(Cl)c(Cl)c1)c1cccs1`, the fold induction is 0.98 (inactive).

With `O=C(NNC1=C(C(=O)C(F)(F)F)CCC1)c1ccccc1Cl`, the fold induction was 1.02 (inactive).

Turning to `O=C(NNC1=C(C(=O)C(F)(F)F)CCC1)c1ccc(Cl)cc1`, the fold induction is 1.11 (inactive).

With `O=C(NNC1=C(C(=O)C(F)(F)F)CCC1)c1ccccc1O`, the fold induction is 0.82 (inactive).

For `O=C(NNC1=C(C(=O)C(F)(F)F)CCC1)c1ccncc1`, the fold induction is 1.05 (inactive).

`CN(C)c1ccc(NC(=O)C(=O)NCCOc2ccccc2)cc1`: the fold induction is 0.95 (inactive).

For `CC(C)=CC(=O)OCC(=O)Nc1cc(C)cc(C)c1`, the fold induction was 0.86 (inactive).

As usually defined, the fold induction is the signal under treatment as a multiple of the control signal.
